About 710 (1.3%) of roughly 56,000 compounds were called active.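 Rule for the calls: active = inhibition above the mean inhibition of all tested compounds plus 3 SD (cut at about 28% in these data); inactive = the rest.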 Shown is part of a subset that was picked to be rich in actives.
assay: cytotoxicity toward Jurkat T cells, primary screen, cytotoxicity control, cell-based, Jurkat E6.1, 60K MLSMR library (AID 463); settings: Jurkat E6.1 viability, ATP luminescence, 48 h; at 4 µM; active compounds read high

Row | SMILES | inhibition
1 | CCC(=NC1CC(C)(C)NC(C)(C)C1)C1=C(O)CC(C)(C)CC1=O | -4.2% (inactive)
2 | CC(=O)Oc1ccc(C)cc1N1C(=O)c2ccc(C(=O)O)cc2C1=O | -10.1% (inactive)
3 | CCCC(=O)Nc1ccc(C(=O)NCCCn2ccnc2)cc1 | -15.7% (inactive)
4 | COc1ccc(N2C(=O)CN=C2Nc2cccc(C)c2C)cc1OC | -3% (inactive)
5 | CC(=O)Nc1ccc(S(=O)(=O)Nc2cccc(NC(=O)C(C)(C)C)c2)cc1 | 7.9% (inactive)
6 | CCOC(=O)N1CCN(S(=O)(=O)c2ccc(C(=O)Nc3ccc(F)cc3F)cc2)CC1 | 84.2% (active)
7 | Cc1cc(C(=O)OCC(=O)NCc2ccco2)c(C)n1-c1ccccc1 | 75.4% (active)
8 | CCOC(=O)C1=C(C)NC(C)=C(C(=O)OCC)C1C1=COCCO1 | -5.9% (inactive)
9 | O=C1N(Cc2ccc3c(c2)OCO3)c2ccccc2C1(O)c1c[nH]c2ccccc12 (configuration not stated) | -8.9% (inactive)
10 | Cc1nc(CNS(=O)(=O)c2cccnc2)cs1 | 2.3% (inactive)
11 | COc1ccc(C2=NOC(C(=O)NCc3ccco3)C2)cc1OC (configuration not stated) | 85.8% (active)
12 | O=C(COc1ccccc1Cl)Nn1cnnc1 | 4.2% (inactive)
13 | Cc1ccc(OCC(=O)Nc2ccc(-c3nc4ncccc4o3)cc2)cc1 | -9.9% (inactive)
14 | CC1COC2C(O1)N(S(C)(=O)=O)CCN2S(C)(=O)=O (configuration not stated) | -1.8% (inactive)
15 | COc1ccc(Cn2nnc3c(=O)[nH]c(C4CCN(C(=O)c5ccccc5Cl)CC4)nc32)cc1 | -2.8% (inactive)
16 | CCN(CC)C(=O)CSc1nnc(-c2ccc(S(=O)(=O)NCc3ccccc3Cl)cc2)o1 | -7.3% (inactive)
17 | Cc1nc2ccc(NC(=O)N3CCC(c4ccccc4)C3)cc2nc1C (configuration not stated) | -3.3% (inactive)
18 | Cc1cc(Nc2cccc(F)c2)n2ncnc2n1 | 0.2% (inactive)
19 | COc1ccc(-c2n[nH]c(C)c2-c2ccc(OC)c(OC)c2)c(O)c1 | 52% (active)
20 | CCCC(NS(=O)(=O)c1ccc(OC)cc1)C(=O)O (configuration not stated) | 0.8% (inactive)
21 | Cn1c(=O)cc(SCC(=O)N2CCCC2)c2cc(Cl)ccc21 | 3.9% (inactive)

Row | SMILES | inhibition
22 | C=CCn1c(=N)n(CC(O)COc2ccc(OC)cc2)c2ccccc21 (configuration not stated) | -0.5% (inactive)
23 | O=C(c1ccco1)N1CCN(C(=O)C2CC(c3ccc(Cl)c(Cl)c3)=NO2)CC1 (configuration not stated) | -1.7% (inactive)
24 | CCOc1cccc(-n2nnnc2-c2ccc(OC)cc2)c1 | 86.8% (active)
25 | N#Cc1nc(-c2ccc(OCc3ccccc3)cc2)oc1NCCCN1CCOCC1 | -3.2% (inactive)
26 | O=C(c1ccccc1)c1cccn1CC(=O)N1CCN(c2ccc(F)cc2)CC1 | -0.4% (inactive)
27 | CCCc1[nH]nc2c1C(c1ccc(OC(=O)c3ccco3)cc1)C(C#N)=C(N)O2 (configuration not stated) | 0.7% (inactive)
28 | COc1ccccc1CNC(=O)C1CCN(S(C)(=O)=O)CC1 | -5.6% (inactive)
29 | O=S(=O)(NCC1CCCO1)c1ccc2ccccc2c1 (configuration not stated) | -0.5% (inactive)
30 | CCOc1cc(C(=O)N2CCc3cc(OC)c(OC)cc3C2)ccc1OC(F)F | 98.3% (active)
31 | O=C(Nc1ccccc1C(F)(F)F)c1cc(-c2ccc(O)cc2)on1 | 16.9% (inactive)
32 | Cc1cccc(-n2c(O)c(C=Nc3ccccc3N)c(=O)[nH]c2=O)c1 | 46.2% (active)
33 | CCC(=O)Nc1ccc2c(c1)nc(CCN1CCN(C)CC1)n2C | 7.5% (inactive)
34 | CCOC(=O)CSC1=C(C#N)C(c2ccco2)C(C(=O)OCc2ccccc2)=C(C)N1 (configuration not stated) | 7.5% (inactive)
35 | CN(Cc1ccccc1)C(=O)CCNC(=O)Cn1cnc2ccccc2c1=O | 7.8% (inactive)
36 | CC(=O)OC(C(=O)NCCc1ccccc1)c1cccnc1 (configuration not stated) | -5.8% (inactive)
37 | CCCc1[nH]nc2c1C(c1ccc(Br)s1)C(C#N)=C(N)O2 (configuration not stated) | 29.4% (active)
38 | Cc1nnc(NC(=O)CSc2nccn2-c2cccc(C)c2C)s1 | 71.5% (active)
39 | CCOC(=O)c1c(NC(=O)c2ccc(Br)o2)sc2c1CCCC2 | 6.2% (inactive)
40 | Cc1ccccc1Cn1c(=O)[nH]c2ccccc21 | 5.4% (inactive)
41 | CCOc1cc(CN2CCN(C(=O)CC(C)C)CC2)ccc1OC | -0.1% (inactive)
42 | CC(=O)c1ccc(Oc2cc(C)nc(-n3nc(C)cc3C)n2)cc1 | 97.7% (active)

Row | SMILES | inhibition
43 | Cc1cc(/C=N/n2cnnc2)c(C)n1-c1ccc2ncccc2c1 | 1% (inactive)
44 | c1cnn(-c2cc(N3CCOCC3)ncn2)c1 | -0.2% (inactive)
45 | COc1ccc(Br)cc1S(=O)(=O)N1CCN=C1C | 2.5% (inactive)
46 | COc1ccc(C)c(Cn2c(-c3nonc3N)nc3ccccc32)c1 | 75.3% (active)
47 | Cc1cccc(NC(=O)c2ccccc2NC(=O)C(C)(C)C)n1 | 2.6% (inactive)
48 | CN(C)c1nc(N)nc(CSc2nnnn2-c2cccc3ccccc23)n1 | 66.2% (active)
49 | Cn1c(=O)[nH]c(=O)c2c1nc(CN1CCN(c3ccccc3F)CC1)n2CCc1ccccc1 | 0% (inactive)
50 | CCOC(=O)CSc1nnc(CNc2nc(-c3ccccc3)cs2)n1C | 0% (inactive)
51 | NC(=O)c1ccsc1NC(=O)c1ccco1 | -2.4% (inactive)
52 | CCOc1ccccc1C(=O)NCCCn1ccnc1 | 9.7% (inactive)
53 | CCOC(=O)c1cnc(-n2nc(C)cc2C)nc1Nc1cccc(C(C)=O)c1 | 2.3% (inactive)
54 | Cc1nnc(SCc2ccc(C(=O)c3ccc(Cl)cc3)o2)n1-c1ccccc1 | 2.9% (inactive)
55 | O=C(Nc1ccc2c(c1)nc1n2CCCCC1)c1cc(S(=O)(=O)N2CCOCC2)ccc1Cl | 34.5% (active)
56 | CC(C)(O)C#Cc1ccc(C(=O)N2CCC(C(N)=O)(N3CCCCC3)CC2)cc1 | -6.2% (inactive)
57 | Cc1cc(C)cc(N(CC(=O)Nc2c(C)n(C)n(-c3ccccc3)c2=O)S(C)(=O)=O)c1 | -5.2% (inactive)
58 | CCc1ccc(N(CC)c2ncnc3nc[nH]c23)cc1 | 0.9% (inactive)
59 | CCOc1ccc(-c2nnc(-c3ccco3)o2)cc1 | 8.6% (inactive)
60 | C=C(C)COc1ccc(-c2n[nH]c(C)c2-c2ccccc2)c(O)c1 | 22.9% (inactive)
61 | O=C(CSc1nnc(-c2ccco2)n1-c1ccccc1)NCCc1ccccc1 | 0.2% (inactive)
62 | COc1ccc(N2C(=O)C3CCCN3C2c2cccs2)cc1 (configuration not stated) | -7.9% (inactive)
63 | Cn1c(NC(=O)c2ccc3c(c2)OCO3)cc(=O)n(C)c1=O | -10.9% (inactive)

Row | SMILES | inhibition
64 | Cc1oc(-c2ccccc2F)nc1CS(=O)(=O)CC(=O)NCCCN(C)C1CCCCC1 | 5% (inactive)
65 | O=C1CCC(C(=O)Nc2ccc(OC(F)F)cc2)N1 (configuration not stated) | 0.7% (inactive)
66 | CC1CN(c2cc(=O)n(-c3cccc(Br)c3)c(=O)[nH]2)CC(C)O1 (configuration not stated) | 1.2% (inactive)
67 | CC1=NC2(CCCc3c2no[n+]3[O-])N(O)C1(C)C (configuration not stated) | 12.1% (inactive)
68 | COC(=O)CSC1=C(C#N)C(c2ccccc2OC)C(C(=O)OC)C(=O)N1 (configuration not stated) | 5.3% (inactive)
69 | CCN(CC)S(=O)(=O)c1cccc(C(=O)NCC(=O)OCC(=O)NCc2ccccc2)c1 | -5.9% (inactive)
70 | Cc1ccc(-c2noc(CSc3nnnn3-c3ccccc3)n2)cc1 | -2.2% (inactive)
71 | CCOC(=O)COc1ccc(Cl)cc1C1NC(=O)NC(C)=C1C(C)=O (configuration not stated) | -2.2% (inactive)
72 | COc1ccc(CCNC(=O)CCCCn2c(=O)[nH]c3ccccc3c2=O)cc1OC | -5.9% (inactive)
73 | O=c1c2ccccc2nc(CSc2nnnn2-c2ccccc2)n1-c1ccccc1 | -1.7% (inactive)
74 | O=C(Nc1ccc2c(c1)OCCO2)c1ccncc1 | 3.8% (inactive)
75 | COc1ccc(N=Cc2c(O)[nH]c3ccccc23)cc1OC | 39.2% (active)
76 | COC(=O)COc1ccc(S(=O)(=O)Nc2ccc(NC(C)=O)cc2)cc1 | -9.6% (inactive)
77 | Cn1c(CN2CCOCC2)nc2cc(NC(=O)c3ccc(Cl)cc3)ccc21 | 86.9% (active)
78 | O=C(Cn1cnc2c(cnn2-c2ccc(F)cc2)c1=O)NCCc1ccccc1 | -3% (inactive)
79 | Cc1nnc(N(Cc2ccco2)C(=O)c2ccno2)s1 | -0.7% (inactive)
80 | CC1CCCN(Cc2nc3c(c(=O)n(C)c(=O)n3C)n2Cc2cccc3ccccc23)C1 (configuration not stated) | -3.6% (inactive)
81 | COC(=O)c1ccc(OC(=O)c2nn(C)cc2Cl)c(OC)c1 | 2.9% (inactive)
82 | CC(=O)Oc1cccc(N2C(=O)C3CC=C(Cl)CC3C2=O)c1 (configuration not stated) | -1.4% (inactive)

Source: PubChem BioAssay AID463 (The Scripps Research Institute Molecular Screening Center, 2006)
